Screening results as filed in PubChem BioAssay.
The sample as a whole holds a higher share of hits than the screen did.
Methyltransferases – Primary Screen for Target Class Profiling of Small Molecule Inhibitors of Methyltransferases | purified enzyme, MTase-Glo SAH luminescence; active compounds read low | actives 3.9% (n = 25,000) | calls only at 40 µM | AID 1745853, 2022; call rule not given here
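Each enzyme was assayed with SAM and its substrate. SAH formation detected by MTase-Glo luminescence; single-point 40 uM screen[…].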
Starred values were filed as active, the others as inactive; i = inactive; + = active, no number; ! = not active in a repeat. On the % scale 0 is the no-effect control and ±100 the full control effect.

SMILES	Methyltransferases
CC(=O)O[C@@H]1[C@@H](OC(=O)/C=C/c2ccccc2)[C@@H](OC(C)=O)[C@H](O[C@H]2[C@@H]3C=CO[C@@H](O[C@@H]4O[C@H](CO)[C@@H](O)[C@H](O)[C@H]4O)[C@@H]3[C@@]3(CO)O[C@@H]23)O[C@H]1C	i
Cc1ccc(CN2C(=O)c3nc4ccccc4n3CC2(C)C(=O)NCc2ccccc2)cc1 (stereo not drawn)	i
CCOc1ccccc1CN1C(=O)c2cc(C(C)(C)C)nn2CC1(C)C(=O)NC1CCCCCC1 (stereo not drawn)	i
CC[C@@H]1C(=O)O[C@]23C=C[C@@H]4C(C(=O)OC)=CO[C@H](O[C@@H]12)[C@@H]43	i
COCCc1nncn1C1CCN(C(=O)c2ccc(C)s2)CC1	i
CC(=O)Nc1ccc(CN2CCC3(C2)C(=O)N(C)c2ccccc23)cc1 (stereo not drawn)	i
O=Cc1ccc(-c2cc(C(F)(F)F)ccc2Cl)cc1	i
O=S(=O)(c1ccc(F)cc1)N1CCC(n2cnnc2-c2ccccc2)CC1	i
C=Cc1ccc(O[C@@H]2O[C@H](CO[C@@H]3O[C@@H](C)[C@H](O)[C@@H](O)[C@H]3O)[C@@H](O)[C@H](O)[C@H]2O)cc1	i
O=C(NCCCc1ccccc1)C1CCN(c2cc(C(F)(F)F)ncn2)CC1	i
COc1ccc(/C=C/C(=O)O[C@@H]2[C@@H](OC(C)=O)[C@@H](OC(C)=O)[C@H](O[C@H]3[C@@H]4C=CO[C@@H](O[C@@H]5O[C@H](CO)[C@@H](O)[C@H](O)[C@H]5O)[C@@H]4[C@@]4(CO)O[C@@H]34)O[C@H]2C)cc1O	+
COc1ccc(-c2cc3n(n2)CC(C)(C(=O)NCc2ccccc2)N(CCc2ccc(Cl)cc2)C3=O)cc1 (stereo not drawn)	i
Cc1noc(C)c1-c1cc(-c2ccncc2)cn2cncc12	i
CCOC(=O)[C@@H](N)Cc1ccc(-c2cc(O[C@H](c3ccc(Cl)cc3-n3ccc(C)n3)C(F)(F)F)nc(N)n2)cc1	+
CCOC(=O)Cn1cccc1-c1nc(-c2ccc(OC)cc2)c(-c2ccc(OC)cc2)s1	+
CC(=O)Nc1ccc(-c2nnc3n(Cc4ccccc4Cl)c(=O)c4ccccc4n23)cc1	i
Cc1nc2c(NC3CCN(C(=O)c4cnccn4)CC3)cccn2n1	i
CC1(C(=O)NC2CCCCCCC2)Cc2ccccc2C(=O)N1C1CCCCC1 (stereo not drawn)	i
CCOc1ccc(Cc2nc(-c3c(C)nc4ccccn34)cs2)cc1	i
COc1ccccc1C(=O)N1CCN(c2nccc(Nc3ccccc3Cl)n2)CC1	i
COC(=O)c1ccc(OC)cc1O[C@@H]1O[C@H](CO[C@@H]2OC[C@@H](O)[C@H](O)[C@H]2O)[C@@H](O)[C@H](O)[C@H]1O	i
COc1ccc(CNC(=O)[C@@H]2Cc3nc[nH]c3CN2C(=O)NC(C)C)cc1	i
CCOc1ccc(-c2cc3n(n2)CC(C)(C(=O)NC2CCCCC2)N(Cc2ccccn2)C3=O)cc1 (stereo not drawn)	i
COc1cc2c(cc1OC)N1C(=O)C[C@]34C=CCN5CC[C@@H]2[C@@H](CC3)[C@]514	+
CN(C)C/C=C/C(=O)Nc1cc2c(Nc3ccc(F)c(Cl)c3)ncnc2cc1OC1CCOC1 (stereo not drawn)	+
SMILES	Methyltransferases
COc1ccc(NC(=O)CCc2nnc3n(Cc4ccccc4)c(=O)c4ccccc4n23)cc1	i
O=S(=O)(O)c1ccc(Nc2ncnc3c2ncn3[C@@H]2O[C@H](CO)[C@@H](O)[C@H]2O)cc1	i
CC1CCC(NC(=O)C2(C)Cn3c(ccc3-c3ccco3)C(=O)N2Cc2cccc(Cl)c2)CC1 (stereo not drawn)	i
COC(=O)CCSC/C=C(\C)CCn1cc(CCc2ccc(-c3ccccc3)cc2)nn1	+!
COC(=O)C1=CO[C@@H](O[C@@H]2O[C@H](CO)[C@@H](O)[C@H](O)[C@H]2O)[C@H]2[C@@H]1CC(OC)O[C@@H]2C (stereo partly drawn)	+
CC(C)n1cc2cc(C(=O)Nc3ccc4c(c3)OCCO4)sc2c1	i
COc1cc(NC(=O)Cn2nc3n(CCc4ccccc4)c(=O)c4ccccc4n3c2=O)cc(OC)c1	i
O=C(Nc1ccc(F)c(Cl)c1)C1=NO[C@@H]2CN(CCc3ccccc3)C[C@H]12	i
CC1=C2C(O)C(=O)OC(c3ccoc3)C2(C)CCC1O (stereo not drawn)	i
CCc1ccc(CN2C(=O)c3ccc(-c4ccccc4)n3CC2(C)C(=O)NC2CCCCCC2)cc1 (stereo not drawn)	i
CC(C)n1cc(-c2ccc(Oc3ccccc3)cc2)c2c(N)ncnc21	+
C=CC(C)(O)CC/C=C(\C)C(=O)O[C@@H]1[C@@H](O)[C@H](OC(C)(C=C)CC/C=C(\C)C(=O)O[C@@H]2O[C@H](CO)[C@@H](O)[C@H](O)[C@H]2O)O[C@H](CO)[C@H]1OC(=O)/C(C)=C/CCC(C)(O)C=C (stereo partly drawn)	i
O=C(NCCNC(=O)c1cccnc1)c1cccnc1	i
COc1ccc(CNC(=O)c2cc3n(n2)CC(C)(C(=O)NCc2ccccc2)N(C)C3=O)cc1OC (stereo not drawn)	i
CC(C)CN1CCN(C(=O)C2CCc3ncc(-c4ccc(F)cc4)n3C2)CC1 (stereo not drawn)	i
C=C1CC[C@H]2C(=C)CC[C@H]3C(=C)C(=O)O[C@@H]3[C@@H]12	i
O=C(Nc1ccccc1)N1CCC(Cc2cnc3ccccc3c2)CC1	i
CCCC1c2cccn2CCN1C(=O)Nc1ccccc1C(F)(F)F (stereo not drawn)	+
O=C(/C=C/c1ccc(O)cc1)O[C@@H]1C[C@@](O)(C(=O)O)C[C@@H](O)[C@@H]1O	i
COc1ccc2c(c1)N1C(=O)C[C@@]34C=CC[N@+]5([O-])CC[C@H]2[C@H](CC3)[C@@]145	i
O=C(c1nc2c(o1)CCN(Cc1cccc(F)c1)CC2)N1CCOCC1	i
CC1(C)CC[C@]2(C(=O)O[C@@H]3O[C@H](CO)[C@@H](O)[C@H](O)[C@H]3O)CC[C@]3(C)C(=CCC4[C@@]5(C)C[C@H](O)[C@H](O[C@@H]6OC[C@@H](O)[C@H](O)[C@H]6O)[C@@](C)(CO)C5CC[C@]43C)C2C1 (stereo partly drawn)	i
CCCn1c(=O)c2ccc(C(=O)NCC(C)C)cc2n2c(=O)n(CC(=O)Nc3ccc(C)c(C)c3)nc12	i
CN(C)c1ccc2ncc(Nc3ccc(Cl)cn3)n2n1	i
CC(=O)OC/C=C(\C)C(CC1C(C)=C(OC(C)=O)C(=O)C2C(C)(C)C(O)CCC12C)OC(C)=O (stereo not drawn)	+
SMILES	Methyltransferases
O=C(NCc1c[nH]c2ncccc12)c1ccccc1Cl	i
Cc1ccc(Nc2nccc(N(C)c3ccc4c(C)n(C)nc4c3)n2)cc1S(N)(=O)=O	+
Cc1cc(N2CCN(Cc3nnc(C4CC(N)C4)n3C)CC2)cc(C)n1 (stereo not drawn)	i
Cc1ccsc1CCNC(=O)Cn1c(=O)oc2cc(S(=O)(=O)N3CCCC3)ccc21	+
COc1ccc(CNC(=O)C(C)n2ccc3cc(S(=O)(=O)N4CCCCC4)ccc32)cc1OC (stereo not drawn)	i
CCCn1c(=O)c2ccc(C(=O)NC(C)C)cc2n2c(SCC(=O)Nc3cc(F)ccc3F)nnc12	i
CCC(=O)N1CCOc2c(cc(-c3ccc(OC)c(OC)c3)cc2OC[C@H]2CCCN(C)C2)C1	+!
Cc1cc(-c2cc(OC(=O)c3ccccc3)ccc2Cl)cc2nnc(Nc3ccc(OCCN4CCCC4)cc3)nc12	i
CC(c1cccc(-c2cccc(C(=O)N(C)C)n2)c1)N1CCCC1 (stereo not drawn)	i
CC1(C(=O)Nc2ccccc2)CN(Cc2ccccc2)Cc2ccc(N3CCOCC3)nc21 (stereo not drawn)	i
O=C(O)c1cn(C2CC2)c2cc(N3C[C@@H]4C[C@H]3CN4)c(F)cc2c1=O	i
